Where “and” joins values, the source holds several entries; their conditions need not be identical. Identical values can stand only once. Results filed as inconclusive are left out. Entries that show only a call come without a potency. Calls of active or inactive are those of the source. Unless noted, the call rests on the fitted dose curve.
Experiments:
[1] = target: Glucocorticoid receptor (Homo sapiens) (UniProt P04150); assay: qHTS assay for small molecule agonists of glucocorticoid receptor signaling (AID 588532; active means well fitted curve in the direction sought with a large enough effect in the signal ratio, with a control signal flat; the % refers to the signal ratio); conditions: HeLa MMTV-bla, beta-lactamase ratio, agonist, 18 h; stronger effect = higher value; percent of dexamethasone control, DMSO zero
Chain of Glucocorticoid receptor (Homo sapiens) (P04150 whole entry, looked up): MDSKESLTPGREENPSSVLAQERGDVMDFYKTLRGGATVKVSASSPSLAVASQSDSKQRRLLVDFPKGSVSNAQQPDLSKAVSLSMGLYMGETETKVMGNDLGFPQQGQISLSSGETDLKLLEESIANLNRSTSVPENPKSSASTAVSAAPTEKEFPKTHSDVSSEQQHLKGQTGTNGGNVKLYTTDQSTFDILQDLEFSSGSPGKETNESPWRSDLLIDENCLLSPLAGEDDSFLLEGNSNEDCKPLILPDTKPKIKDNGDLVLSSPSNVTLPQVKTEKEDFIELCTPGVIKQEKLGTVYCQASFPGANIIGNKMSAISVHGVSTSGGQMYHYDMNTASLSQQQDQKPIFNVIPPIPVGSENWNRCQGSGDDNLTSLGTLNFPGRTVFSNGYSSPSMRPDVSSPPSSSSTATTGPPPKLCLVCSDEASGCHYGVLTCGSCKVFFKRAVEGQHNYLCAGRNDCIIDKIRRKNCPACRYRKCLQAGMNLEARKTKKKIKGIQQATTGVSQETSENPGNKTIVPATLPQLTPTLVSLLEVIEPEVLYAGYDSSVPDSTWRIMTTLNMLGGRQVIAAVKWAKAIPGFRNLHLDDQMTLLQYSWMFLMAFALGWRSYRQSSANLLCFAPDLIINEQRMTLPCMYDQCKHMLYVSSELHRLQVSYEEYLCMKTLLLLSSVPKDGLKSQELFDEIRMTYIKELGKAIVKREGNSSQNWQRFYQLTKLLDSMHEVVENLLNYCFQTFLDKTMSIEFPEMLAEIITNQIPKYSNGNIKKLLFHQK
Method in brief: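 Titration series, up to 92 uM, applied to GRE-bla HeLa cells for 18 h at 37 C. Detection by CCF4 FRET substrate after 2 h at RT.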

[2] = target: Glucocorticoid receptor (Homo sapiens) (UniProt P04150); assay: qHTS assay for small molecule antagonists of glucocorticoid receptor signaling (AID 588533; active means well fitted inhibition curve with a large enough effect in the signal ratio, with a control signal flat, not every such curve was filed as active; the % refers to the signal ratio;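 further: cells stimulated with 2 nM dexamethasone as agonist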)
Method in brief: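 Antagonist-mode qHTS: compound titrations added to GRE-bla HeLa cells, then dexamethasone 2 nM final; 18 h, 37 C. CCF4 FRET fluorescence normalized to dexamethasone and DMSO; IC50 from Hill fit.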

[3] = target: Peroxisome proliferator-activated receptor delta (Homo sapiens) (UniProt Q03181); assay: qHTS assay for small molecule agonists of peroxisome proliferator-activated receptor delta signaling (AID 588534)
Chain of Peroxisome proliferator-activated receptor delta (Homo sapiens) (Q03181 whole entry, looked up): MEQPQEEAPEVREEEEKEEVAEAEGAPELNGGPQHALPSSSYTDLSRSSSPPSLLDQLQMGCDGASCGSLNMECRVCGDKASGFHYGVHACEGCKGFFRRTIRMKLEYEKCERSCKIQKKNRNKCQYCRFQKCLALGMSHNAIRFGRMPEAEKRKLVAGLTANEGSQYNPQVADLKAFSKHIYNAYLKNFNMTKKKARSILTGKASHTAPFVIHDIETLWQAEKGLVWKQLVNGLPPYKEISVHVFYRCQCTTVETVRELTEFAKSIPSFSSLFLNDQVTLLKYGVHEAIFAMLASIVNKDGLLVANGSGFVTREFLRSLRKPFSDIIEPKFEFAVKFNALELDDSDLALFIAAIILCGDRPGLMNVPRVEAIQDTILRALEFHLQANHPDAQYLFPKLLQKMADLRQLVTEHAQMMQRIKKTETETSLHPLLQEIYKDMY
Method in brief: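 EC50 and efficacy values derive from Hill fits of a concentration series in a beta-lactamase reporter cell assay. Exposure is 18 hrs at 37 C, with CCF4 fluorescence as the readout.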

[4] = qHTS assay for small molecule antagonists of peroxisome proliferator-activated receptor delta signaling (AID 588535; active means well fitted inhibition curve with a large enough effect in the signal ratio, with a control signal flat, not every such curve was filed as active; the % refers to the signal ratio;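 on max response: cells co-treated with a PPAR-delta agonist as stimulator during compound exposure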); conditions: HEK293T PPARd-UAS-bla, beta-lactamase FRET ratio, 18 h; 460 nm channel
Method in brief: (§1)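 Compounds tested in titration on PPAR-delta-UAS-bla HEK293T cells grown in charcoal/dextran-stripped serum (2%); beta-lactamase activity read via CCF4 emission at 460 and 530 nm.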

[5] = target: Peroxisome proliferator-activated receptor delta (Homo sapiens) (UniProt Q03181); assay: as above
Method in brief: as §1

[6] = target: Peroxisome proliferator-activated receptor gamma (Homo sapiens) (UniProt P37231); assay: qHTS assay for small molecule agonists of peroxisome proliferator-activated receptor gamma signaling (AID 588536; active means well fitted curve in the direction sought with a large enough effect in the signal ratio, with a control signal flat, not every such curve was filed as active; the % refers to the signal ratio)
Chain of Peroxisome proliferator-activated receptor gamma (Homo sapiens) (P37231 whole entry, looked up): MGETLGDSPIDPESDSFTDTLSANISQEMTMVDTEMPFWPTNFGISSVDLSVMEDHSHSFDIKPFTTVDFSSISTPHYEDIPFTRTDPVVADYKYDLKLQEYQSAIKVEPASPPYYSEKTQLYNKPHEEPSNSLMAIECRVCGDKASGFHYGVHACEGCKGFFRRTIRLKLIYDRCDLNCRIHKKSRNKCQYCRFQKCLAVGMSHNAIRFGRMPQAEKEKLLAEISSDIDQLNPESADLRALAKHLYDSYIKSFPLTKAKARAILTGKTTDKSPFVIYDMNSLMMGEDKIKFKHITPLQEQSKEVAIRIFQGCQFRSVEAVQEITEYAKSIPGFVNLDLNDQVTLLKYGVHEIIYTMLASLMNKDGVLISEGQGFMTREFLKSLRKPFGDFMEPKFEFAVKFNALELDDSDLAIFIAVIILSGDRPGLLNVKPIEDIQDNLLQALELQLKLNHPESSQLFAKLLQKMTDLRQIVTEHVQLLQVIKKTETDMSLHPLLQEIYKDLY
Method in brief: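 This is an agonist-mode beta-lactamase reporter assay in HEK293 PPAR-gamma-UAS-bla cells with 1% charcoal/dextran FBS. Compound titrations ran 16 h at 37 C before CCF4 detection. EC50 and efficacy are Hill fits scaled to 2 uM rosiglitazone (100%) and DMSO basal.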

[7] = qHTS assay for small molecule agonists of retinoid X receptor alpha signaling (AID 588544); conditions: HEK293T RXRa-UAS-bla, beta-lactamase reporter, 18 h; 530 nm emission
[8] = target: Retinoic acid receptor RXR-alpha (Homo sapiens) (UniProt P19793); assay: as above
Chain of Retinoic acid receptor RXR-alpha (Homo sapiens) (P19793 whole entry, looked up): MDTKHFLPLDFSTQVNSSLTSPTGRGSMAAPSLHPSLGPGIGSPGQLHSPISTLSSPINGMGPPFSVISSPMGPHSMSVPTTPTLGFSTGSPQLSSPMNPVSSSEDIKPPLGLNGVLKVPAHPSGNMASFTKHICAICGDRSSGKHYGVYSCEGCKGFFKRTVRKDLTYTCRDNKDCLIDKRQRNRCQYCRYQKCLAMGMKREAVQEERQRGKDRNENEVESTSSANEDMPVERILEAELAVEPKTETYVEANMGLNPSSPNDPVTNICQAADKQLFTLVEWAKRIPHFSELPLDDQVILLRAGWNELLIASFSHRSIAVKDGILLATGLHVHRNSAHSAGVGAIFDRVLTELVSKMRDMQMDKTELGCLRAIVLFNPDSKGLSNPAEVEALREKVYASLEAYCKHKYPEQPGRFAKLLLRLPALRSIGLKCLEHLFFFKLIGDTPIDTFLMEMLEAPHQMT

[9] = target: Thyroid hormone receptor beta (Homo sapiens) (UniProt P10828); assay: qHTS assay for small molecule agonists of thyroid hormone receptor beta signaling (AID 588545)
Chain of Thyroid hormone receptor beta (Homo sapiens) (P10828 whole entry, looked up): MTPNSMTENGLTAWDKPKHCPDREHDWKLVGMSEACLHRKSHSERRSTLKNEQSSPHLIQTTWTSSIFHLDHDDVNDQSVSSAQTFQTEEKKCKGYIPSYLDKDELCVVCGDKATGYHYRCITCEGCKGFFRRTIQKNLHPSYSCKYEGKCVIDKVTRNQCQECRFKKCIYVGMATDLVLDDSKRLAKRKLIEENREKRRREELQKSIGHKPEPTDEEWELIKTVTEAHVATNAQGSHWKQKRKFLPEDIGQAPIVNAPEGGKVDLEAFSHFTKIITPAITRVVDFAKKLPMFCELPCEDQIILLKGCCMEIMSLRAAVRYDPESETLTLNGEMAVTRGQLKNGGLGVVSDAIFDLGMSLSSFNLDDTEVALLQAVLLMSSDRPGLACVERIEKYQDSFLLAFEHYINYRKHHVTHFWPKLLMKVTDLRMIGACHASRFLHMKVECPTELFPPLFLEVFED
Method in brief: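 Efficacy and EC50 values derive from Hill fits of qHTS titration data, normalized to 10 nM T3 and DMSO-only wells. HEK 293 reporter cells were stimulated for 18 hrs at 37 C, with beta-lactamase activity measured by CCF4 fluorescence.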

[10] = qHTS assay for small molecule antagonists of retinoid X receptor alpha signaling (AID 588546; active means well fitted inhibition curve with a large enough effect in the signal ratio, with a control signal flat, not every such curve was filed as active; the % refers to the signal ratio;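 further: cells stimulated with 9-cis-retinoic acid as agonist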); conditions: HEK293T RXRa-UAS-bla, beta-lactamase ratio, antagonist mode; measured here: W530 green channel, cytotoxicity proxy
Method in brief: (§2)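 Beta-lactamase reporter inhibition, read as CCF4 fluorescence ratio (ex 405, em 460/530 nm) after 2 h at RT. HEK293T UAS-bla cells, 2500/well, were stimulated with 9-cis-RA at 500 or 100 nM final alongside test compound for 18 h at 37 C.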

[11] = target: Retinoic acid receptor RXR-alpha (Homo sapiens) (UniProt P19793); assay: as above; conditions: HEK293T RXRa-UAS-bla, beta-lactamase ratio, antagonist mode
Method in brief: as §2

[12] = target: Thyroid hormone receptor beta (Homo sapiens) (UniProt P10828); assay: qHTS assay for small molecule antagonists of thyroid hormone receptor beta signaling (AID 588547; active means well fitted inhibition curve with a large enough effect in the signal ratio, with a control signal flat, not every such curve was filed as active; the % refers to the signal ratio;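 further: cells stimulated with 0.4 nM T3 agonist during compound exposure; series mostly up to about 77 µM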); conditions: TR-UAS-bla HEK293, beta-lactamase ratio, antagonist mode, 18 h
Method in brief: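 TR-UAS-bla GripTite HEK293 cells in 2% charcoal/dextran FBS medium were preincubated 4 h at 37 C, given compound (0.59 nM to 92 uM) plus 0.4 nM T3 (final) for 18 h, then CCF4 for 2 h at RT; Hill fit gave IC50.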

[13] = target: Luciferin 4-monooxygenase (Photinus pyralis) (UniProt P08659); assay: Biochemical firefly luciferase enzyme assay for NPC (AID 624030; active means well fitted curve in the direction sought with a large enough effect; an effect the other way counts as inactive or inconclusive;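 further: purified P. pyralis luciferase at 10 nM with luciferin and ATP substrate; series mostly up to about 59 µM; nearly all actives have a fitted effect of over 70% in size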)
Chain of Luciferin 4-monooxygenase (Photinus pyralis) (P08659 whole entry, looked up): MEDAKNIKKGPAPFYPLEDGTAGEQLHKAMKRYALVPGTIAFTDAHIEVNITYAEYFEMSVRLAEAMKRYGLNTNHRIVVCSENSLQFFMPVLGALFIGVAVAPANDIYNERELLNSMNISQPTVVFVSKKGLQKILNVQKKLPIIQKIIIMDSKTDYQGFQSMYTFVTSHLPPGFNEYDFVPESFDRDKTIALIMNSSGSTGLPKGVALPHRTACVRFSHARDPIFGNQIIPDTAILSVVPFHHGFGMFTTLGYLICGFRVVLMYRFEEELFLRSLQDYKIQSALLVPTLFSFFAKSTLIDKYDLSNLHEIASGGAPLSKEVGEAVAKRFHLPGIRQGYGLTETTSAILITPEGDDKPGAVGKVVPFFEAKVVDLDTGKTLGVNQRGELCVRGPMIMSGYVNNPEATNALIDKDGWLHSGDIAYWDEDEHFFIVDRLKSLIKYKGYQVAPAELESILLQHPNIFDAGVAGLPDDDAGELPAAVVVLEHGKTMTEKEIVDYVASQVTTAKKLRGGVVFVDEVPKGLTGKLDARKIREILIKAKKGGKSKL
Method in brief: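 Counter-screen for direct inhibition of the luciferase enzyme by approved-drug library compounds, run at 10 nM enzyme in 50 mM Tris acetate (final). Luminescence was read within 5 min of enzyme-buffer addition and normalized to PTC124 versus DMSO (0%).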

[14] = target: Peroxisome proliferator-activated receptor gamma (Homo sapiens) (UniProt P37231); assay: qHTS assay for small molecule antagonists of peroxisome proliferator-activated receptor gamma signaling (AID 588537; active means well fitted inhibition curve with a large enough effect in the signal ratio, with a control signal flat, not every such curve was filed as active; the % refers to the signal ratio;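 further: reporter cells co-stimulated with 50 nM rosiglitazone agonist during compound treatment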)
Method in brief: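 HEK293 cells, PPAR-gamma-UAS-bla, 3000/well. Pre-incubation 6-6.5 h, 37 C. Compound titration with rosiglitazone 50 nM final, 16 h. CCF4 dye, 2 h RT, dual-emission fluorescence.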

[15] = target: Vitamin D3 receptor (Homo sapiens) (UniProt P11473); assay: qHTS assay for small molecule antagonists of vitamin D receptor signaling (AID 588541);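 further: receptor activated by calcitriol during compound treatment; series mostly up to about 77 µM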
Chain of Vitamin D3 receptor (Homo sapiens) (P11473 whole entry, looked up): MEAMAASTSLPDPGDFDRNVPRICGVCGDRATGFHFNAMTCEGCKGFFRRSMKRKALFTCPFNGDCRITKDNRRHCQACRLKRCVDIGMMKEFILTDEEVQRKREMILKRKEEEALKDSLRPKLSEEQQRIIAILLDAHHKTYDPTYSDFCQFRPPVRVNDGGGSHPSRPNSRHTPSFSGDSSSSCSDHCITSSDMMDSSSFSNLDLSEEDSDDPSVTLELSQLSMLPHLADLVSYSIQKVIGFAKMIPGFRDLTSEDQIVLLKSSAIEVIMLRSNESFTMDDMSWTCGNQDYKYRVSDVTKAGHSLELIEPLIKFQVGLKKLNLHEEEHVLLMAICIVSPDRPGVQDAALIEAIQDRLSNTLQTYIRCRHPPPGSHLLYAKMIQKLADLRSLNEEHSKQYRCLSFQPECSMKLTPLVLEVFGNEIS
Method in brief: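 VDR-UAS-bla HEK293T cells (2000/well, 2% charcoal-stripped FBS) were treated with titrated compounds plus 1-alpha,25-dihydroxyvitamin D3 (50 nM or 3 nM final) for 16 h at 37 C. CCF4 beta-lactamase fluorescence was read; Hill fits gave IC50.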

[16] = target: Voltage-gated inwardly rectifying potassium channel KCNH2 (Homo sapiens) (UniProt Q12809); assay: qHTS Assay for Small Molecule Inhibitors of the Human hERG Channel Activity (AID 588834; active means well fitted curve in the direction sought with a large enough effect; an effect the other way counts as inactive or inconclusive;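 further: top concentration of the series differs between compounds; lower thallium flux fluorescence means stronger hERG block; nearly all actives have a fitted effect of over 50% in size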)
Chain of Voltage-gated inwardly rectifying potassium channel KCNH2 (Homo sapiens) (Q12809 whole entry, looked up): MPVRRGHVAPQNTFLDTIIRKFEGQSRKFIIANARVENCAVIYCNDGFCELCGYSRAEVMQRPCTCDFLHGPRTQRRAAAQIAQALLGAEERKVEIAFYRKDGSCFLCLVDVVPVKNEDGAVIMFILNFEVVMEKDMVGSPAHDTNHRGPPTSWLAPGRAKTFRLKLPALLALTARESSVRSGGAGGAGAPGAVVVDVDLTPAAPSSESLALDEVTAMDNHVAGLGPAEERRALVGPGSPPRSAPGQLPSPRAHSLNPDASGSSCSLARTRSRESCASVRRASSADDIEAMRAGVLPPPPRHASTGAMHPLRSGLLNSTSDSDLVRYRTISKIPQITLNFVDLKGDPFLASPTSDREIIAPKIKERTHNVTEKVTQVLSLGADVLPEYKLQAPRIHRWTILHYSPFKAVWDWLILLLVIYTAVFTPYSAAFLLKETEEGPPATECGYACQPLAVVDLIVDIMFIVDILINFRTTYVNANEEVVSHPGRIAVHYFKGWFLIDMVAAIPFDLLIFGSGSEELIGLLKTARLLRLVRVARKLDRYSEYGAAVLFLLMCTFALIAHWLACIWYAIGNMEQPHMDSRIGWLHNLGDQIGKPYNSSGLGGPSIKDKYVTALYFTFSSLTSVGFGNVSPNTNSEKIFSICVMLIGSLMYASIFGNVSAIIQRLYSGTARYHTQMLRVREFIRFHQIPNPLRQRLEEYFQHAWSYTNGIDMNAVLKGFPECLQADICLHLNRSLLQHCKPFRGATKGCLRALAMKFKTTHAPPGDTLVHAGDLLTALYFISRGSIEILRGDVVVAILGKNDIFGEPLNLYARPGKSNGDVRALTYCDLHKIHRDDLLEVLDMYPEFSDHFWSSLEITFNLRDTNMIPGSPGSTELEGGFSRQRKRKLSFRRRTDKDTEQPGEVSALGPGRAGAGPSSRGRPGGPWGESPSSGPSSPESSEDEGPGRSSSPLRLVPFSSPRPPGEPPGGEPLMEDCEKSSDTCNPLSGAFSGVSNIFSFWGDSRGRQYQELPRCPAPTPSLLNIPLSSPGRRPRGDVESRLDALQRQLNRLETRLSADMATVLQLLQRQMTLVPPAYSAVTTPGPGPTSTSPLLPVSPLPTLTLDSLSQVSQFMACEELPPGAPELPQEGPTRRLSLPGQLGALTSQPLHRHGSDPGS
Method in brief: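 hERG block measured as reduced thallium-dye (FluxOR) fluorescence after stimulation buffer addition, read over 2 min. Cells were hERG-BacMam-transduced U2OS exposed to compound ~10 min […]; concentration-response fitted with Hill equation for AC50.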

[17] = S16 Schwann cell viability assay (CellTiter-Glo assay) (AID 624031; active means well fitted curve in the direction sought with a large enough effect; an effect the other way counts as inactive or inconclusive;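 further: native untransfected S16 rat Schwann cells; cellular ATP luminescence as a viability measure; series mostly up to about 58 µM; nearly all actives have a fitted effect of over 70% in size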)
Method in brief: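 Following overnight culture in 10% FBS DMEM, parental S16 rat Schwann cells are dosed for 24 h at 37 °C. Viability is read as CellTiter-Glo luminescence and expressed as % activity relative to DMSO (0%) and no-cell wells.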

[18] = S16 Schwann cell PMP22 intronic element firefly luciferase assay (AID 624032; active means well fitted curve in the direction sought with a large enough effect; an effect the other way counts as inactive or inconclusive; further: series mostly up to about 58 µM; nearly all actives have a fitted effect of over 30% in size)
Method in brief: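 Rat S16 Schwann cells stably carrying a PMP22 intronic element-driven Fluc reporter were seeded overnight, then exposed to compounds for 24 h at 37 °C. Luminescence was normalized to PTC124 (positive control) and DMSO (0% activity).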

| Structure (SMILES) | activation [1] | Potency [2] | outcome [3] | max response [4] | Potency [5] | outcome [6] | max response [7] | Potency [8] | outcome [9] | max response [10] | max response [11] | activity change % (negative = inhibition) [12] | Potency [13] | Potency [14] | Potency [15] | Potency [16] | Potency [17] | Potency [18] |
| --- | --- | --- | --- | --- | --- | --- | --- | --- | --- | --- | --- | --- | --- | --- | --- | --- | --- | --- |
| CCCCOC(=O)c1ccccc1C(=O)OCc1ccccc1 | 3.04% (inactive) and 3.89% (inactive) | inactive | inactive | -18.4% and -2.86% | inactive | inactive | -17.6% and 5.59% | inactive | inactive | -7.26% and -17.3% | 2.44% (inactive) and -9.61% (inactive) | 11.3% (inactive) | inactive |  |  |  |  |  |
| O=S(=O)(O)C(F)(F)C(F)(F)C(F)(F)C(F)(F)C(F)(F)C(F)(F)C(F)(F)C(F)(F)F |  |  |  |  |  | inactive | -11.4% and -1.61% | inactive | inactive | -5.97% and -3.14% | -2.01% (inactive) and 4.02% (inactive) | -0.756% (inactive) |  | inactive | inactive |  |  |  |
| CN1C(=O)c2ccccc2C1=O |  |  | inactive |  |  |  |  |  |  |  |  |  |  |  |  |  |  |  |
| O=[N+]([O-])c1cc([N+](=O)[O-])c2ccccc2c1 | -0.539% (inactive) |  | inactive | 44.3% | inactive | inactive | -2.69% | inactive | inactive | -9.65% | 12.9% (inactive) | -11.2% (inactive) | inactive | inactive | inactive |  |  |  |
| CCCCCCCCCC(CC)c1ccc(S(=O)(=O)O)cc1 (stereo not drawn) | 8.71% (inactive) and 0.614% (inactive) | inactive | inactive | -20.6% and 1.67% | inactive | inactive | 2.78% and -0.585% | inactive | inactive | -9.16% and 3.96% | 4.12% (inactive) and -4.98% (inactive) | 6.11% (inactive) and -12% (inactive) | inactive | inactive |  | inactive | inactive | inactive |
| CO/C=C(/C(=O)OC)c1ccccc1Oc1cc(Oc2ccccc2C#N)ncn1 | -0.939% (inactive) |  | inactive |  |  |  |  |  | inactive |  |  |  | inactive |  | inactive |  |  |  |
| ClC1=C(Cl)[C@]2(Cl)[C@@H]3[C@@H]4C[C@@H]([C@H]5O[C@@H]45)[C@@H]3[C@@]1(Cl)C2(Cl)Cl | -15% (inactive) | inactive | inactive | 34.4% | inactive |  |  |  | inactive | 5.74% | -14.7% (inactive) | -14.5% (inactive) | inactive |  | inactive |  |  |  |
| COCCOCCO |  |  | inactive | -0.0574% | inactive | inactive | 0.722% | inactive | inactive | 3.81% and -4.43% | -11.3% (inactive) and -22% (inactive) | 1.33% (inactive) and -16.2% (inactive) | inactive | inactive | inactive |  |  |  |
| CN(C)c1ccc(N=NS(=O)(=O)O)cc1 |  |  | inactive |  |  |  |  |  |  |  |  |  |  |  |  |  |  |  |
| O=S(=O)(O)C(F)(F)C(F)(F)C(F)(F)C(F)(F)F | 0.888% (inactive) | inactive | inactive | 48.3% and 16.2% | inactive | inactive |  |  | inactive |  |  | -13.9% (inactive) | inactive | inactive | inactive |  |  |  |
| CCCCCCCCc1ccc(O)cc1 | 0.354% (inactive) and -8.06% (inactive) |  | inactive | -43.1% and -32.6% | inactive | inactive | -5.76% and -13.1% | inactive | inactive | -5.97% | -17.2% (inactive) |  |  | inactive | inactive | inactive |  |  |

— PubChem BioAssay (NCATS)
